# Screening data: PubChem BioAssay, Broad Institute
# Rows were chosen to be rich in hits. Some 1.8% of all compounds tested hit in one or more screens of this group.
# AF4-AF9 inh = blocks AF4 peptide binding to human AF9 | AlphaScreen, biotin-AF4 peptide binding to FLAG-AF9 | inhibition, % at 10 µM | 0.47% of 350,000 active | AID 651704;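 active = every replicate reaching a set inhibition limit, whatever the replicate mean, cut at about 25% in these data; inconclusive = mean inhibition reaches that limit but some replicates miss it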;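 note: 0% = plate neutral control median and 100% = total signal loss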
# ERAP1 HTS inh = blocks human ERAP1 aminopeptidase activity | recombinant ERAP1, Leu-AMC fluorescence, 60 min | inhibition, % at 10.7 µM | 0.15% of 340,000 active | AID 652197;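 active = mean replicate inhibition of at least 30%, or all replicates individually reaching that 30% level; inactive = mean below 30% and not every replicate reaching it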;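 note: 0% = neutral control wells and 100% = L-leucinethiol positive control wells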
# DENV2 CPE = protects cells from dengue virus 2 cytopathic effect; DENV2-infected cells, cytopathic effect rescue, plate reader; CPE inhibition, % at 9.99 µM; 1.7% of 350,000 active; in the data active = CPE inhibition above about 20%, passing the limit was not always enough; inconclusive = no clear call, values can overlap the other calls; tested in BHK-21 cells;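 note: 0% = median of neutral control wells and 100% = median of positive control wells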
# ERp5 block = blocks human ERp5 reductase activity on insulin | inhibition, % at 9.99 µM | Q15084 | ERp5 insulin aggregation, absorbance 650 nm, 90 min | 0.05% of 350,000 active | AID 651711;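 active = mean replicate inhibition above about 25%, with every replicate also reaching it, limit read from the data, passing the limit was not always enough; inconclusive = only one of those two criteria met; inactive = neither criterion met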
# Target sequence (Q15084 whole entry, looked up): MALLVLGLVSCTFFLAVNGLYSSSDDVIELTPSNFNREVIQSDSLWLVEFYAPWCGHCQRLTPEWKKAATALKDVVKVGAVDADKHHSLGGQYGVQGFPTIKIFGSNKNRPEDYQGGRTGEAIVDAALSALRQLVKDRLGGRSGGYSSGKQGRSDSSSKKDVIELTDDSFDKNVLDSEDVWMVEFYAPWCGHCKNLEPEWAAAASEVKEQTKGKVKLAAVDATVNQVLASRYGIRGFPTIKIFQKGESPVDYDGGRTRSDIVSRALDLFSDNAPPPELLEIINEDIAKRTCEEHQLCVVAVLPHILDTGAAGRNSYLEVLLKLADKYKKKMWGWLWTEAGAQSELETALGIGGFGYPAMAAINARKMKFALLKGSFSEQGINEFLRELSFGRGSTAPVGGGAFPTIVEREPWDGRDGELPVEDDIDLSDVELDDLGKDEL
# PDI inh = blocks human protein disulfide isomerase activity. 0.052% of 350,000 active. inhibition, % at 10 µM. PDI insulin aggregation turbidity, A650, 90 min;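 active = mean inhibition across replicates of 30% or more, whatever share of single replicates reach that level; inconclusive = mean inhibition below 30% while every single replicate reaches 30%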
# Numbers without * were called inactive; ? = inconclusive; / = no result given.
SMILES,AF4-AF9 inh,ERAP1 HTS inh,DENV2 CPE,ERp5 block,PDI inh
CCN(C[C@@H]1N[C@H](CO)[C@H]1c1ccccc1)C(=O)c1ccncc1,-2,-3,26*,-8,/
CCN(CC)C(=O)[C@H]1C[C@H](CC(=O)NCCc2ccccn2)C(=O)N2CCc3c([nH]c4cc(-c5ccco5)ccc34)[C@]12C,3,/,0,0,27
Cc1noc(C)c1NC(=O)N[C@H]1CC[C@@H](CC(=O)NCCCN(C)C)O[C@H]1CO,-3,-2,2,0,/
O=C(NCc1ccc(Cl)c(Cl)c1)c1cc(C2CCCCN2C(=O)OCCF)on1 (configuration not stated),0,2,30*,4,-2
O=C(/C=C/c1ccccc1)NCCc1ccc2c(c1)OCCO2,2,1,59*,1,1
CN(C)C(=O)C[C@H]1CC[C@H]2[C@@H](COc3ccc(NC(=O)c4cnccn4)cc3C(=O)N2C)O1,1,-2,60*,4,/
Cc1noc(C)c1S(=O)(=O)Nc1ccc2c(c1)C(=O)N([C@@H](C)CO)C[C@H](C)[C@@H](CN(C)C(=O)Nc1ccccc1)OCCCC[C@H](C)O2,4,-1,0,1,/
C[C@@H]1CN([C@H](C)CO)C(=O)c2cccc(NS(=O)(=O)c3ccccc3)c2O[C@@H]1CN(C)S(=O)(=O)c1cn(C)cn1,-22,-1,-1,-10,/
C[C@@H]1CN([C@H](C)CO)C(=O)Cc2cc(NC(=O)Nc3ccccc3)ccc2O[C@@H]1CN(C)S(=O)(=O)c1cccs1,4,-2,3,-1,/
COc1ccc(C#Cc2ccc([C@H]3[C@@H](CO)N4CCCCN(C(=O)Nc5ccc(F)cc5)C[C@@H]34)cc2)cc1,-6,0,30*,3,/
C[C@@H]1CCCCO[C@@H](CN(C)C(=O)Nc2ccccc2)[C@@H](C)CN([C@@H](C)CO)C(=O)c2cc(NC(=O)Nc3ccc(C(F)(F)F)cc3)ccc2O1,35*,1,14,9,/
O=C(C[C@@H]1C[C@@H]2c3cc(NC(=O)CC4CC4)ccc3O[C@@H]2[C@H](CO)O1)NCc1ccc(-c2ccccc2)cc1,-2,10,-8,-9,/
Cn1cc(CN2CCCC(CNS(=O)(=O)c3cccc4cccnc34)C2)cn1 (configuration not stated),-1,4,16,0,1
CCN1CCN(c2ccc(S(=O)(=O)N3CCCCC3)cc2NC(=O)c2ccc([N+](=O)[O-])s2)CC1,29*,3,1,5,-2
C[C@@H]1CCCCO[C@@H](CN(C)S(=O)(=O)c2ccccc2)[C@H](C)CN([C@@H](C)CO)C(=O)c2cc(NC(=O)CCCN(C)C)ccc2O1,0,-4,26*,-2,/
CC1CC(C)CN(CCCNC(=O)Cn2ncn3cccc3c2=O)C1 (configuration not stated),/,/,/,/,-3
O=C(C[C@H]1CC[C@H](NC(=O)c2ccccc2)[C@@H](CO)O1)NCc1ccncn1,-1,3,-1,-1,/
O=C1NC[C@@H](CCCCN2C[C@H](Cc3ccc(O)cc3)N(CC3CCCCC3)C(=O)C2=O)N(CCC2CCCCC2)C1=O,-3,-2,59*,5,/
C[C@@H]1COC(=O)[C@H](CC(=O)OC(C)(C)C)C/C=C\C[C@H](CC(=O)NCCO)C(=O)N1,/,-2,3,5,4
Cc1ccc2c(c1)c1c3n2CCN(C(=O)CN2CCN(C)CC2)C3CCC1 (configuration not stated),/,/,/,/,4
CC(C)CC#Cc1ccc([C@H]2[C@@H](CO)N3CCCCN(C(=O)c4ccc5c(c4)OCO5)C[C@@H]23)cc1,2,0,24*,2,/
O=C(Nc1cc(F)ccc1F)N[C@H]1C=C[C@H](CC(=O)N2CCc3ccccc3C2)O[C@H]1CO,0,-5,13,/,/
C[C@H]1CN([C@@H](C)CO)C(=O)c2cc(N(C)C)ccc2O[C@H]1CN(C)Cc1ccc(-c2ccccc2)cc1,33*,-2,1,3,/
C[C@@H]1CN([C@@H](C)CO)C(=O)c2cccc(NC(=O)NC3CCCCC3)c2O[C@@H]1CN(C)S(=O)(=O)c1ccc(F)cc1,2,0,-2,4,/
O=C(C1CC1)N1CC[C@@H]2[C@H]1c1cc(C#Cc3ccc(F)cc3)ccc1N[C@@H]2CO,/,/,27*,/,/
C[C@H](CO)N1C[C@H](C)[C@H](CN(C)C(=O)Nc2ccc(F)cc2)Oc2c(NC(=O)Nc3cccc4ccccc34)cccc2C1=O,6,3,42*,4,/
COc1ccc2c3c(n(C)c2c1)[C@H](CO)NCC31CN(Cc2ccccc2F)C1,54*,/,1,/,/
